LANA DNA inh: KSHV C-LANA DNA binding inhibition; MBP-C-LANA/FAM-LBS DNA binding, fluorescence polarization; inhibition, % at 9 µM; 340,000 tested, 0.078% active; AID 504423;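 active means highest replicate inhibition at or above 60% at 9 µM, even if other replicates fall short; inactive means all replicates below 60% inhibition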;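 further: 0% = neutral control wells and 100% = 4 µM acridine orange control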
Keap1-Nrf2 PPI: Keap1-Nrf2 (human) interaction inhibition. Q14145. 340,000 tested, 0.15% active. Keap1 Kelch-Nrf2 peptide fluorescence polarization, 1536-well. inhibition, % at 9.4 µM; in the data active means inhibition above about 12%;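 further: human Keap1 Kelch domain with fluorescein labeled Nrf2 9mer peptide probe; 0% = neutral control wells and 100% = peptide positive control; higher means more block of Keap1 binding to Nrf2 peptide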
Target sequence (Q14145 whole entry, looked up, the tested form may be a part): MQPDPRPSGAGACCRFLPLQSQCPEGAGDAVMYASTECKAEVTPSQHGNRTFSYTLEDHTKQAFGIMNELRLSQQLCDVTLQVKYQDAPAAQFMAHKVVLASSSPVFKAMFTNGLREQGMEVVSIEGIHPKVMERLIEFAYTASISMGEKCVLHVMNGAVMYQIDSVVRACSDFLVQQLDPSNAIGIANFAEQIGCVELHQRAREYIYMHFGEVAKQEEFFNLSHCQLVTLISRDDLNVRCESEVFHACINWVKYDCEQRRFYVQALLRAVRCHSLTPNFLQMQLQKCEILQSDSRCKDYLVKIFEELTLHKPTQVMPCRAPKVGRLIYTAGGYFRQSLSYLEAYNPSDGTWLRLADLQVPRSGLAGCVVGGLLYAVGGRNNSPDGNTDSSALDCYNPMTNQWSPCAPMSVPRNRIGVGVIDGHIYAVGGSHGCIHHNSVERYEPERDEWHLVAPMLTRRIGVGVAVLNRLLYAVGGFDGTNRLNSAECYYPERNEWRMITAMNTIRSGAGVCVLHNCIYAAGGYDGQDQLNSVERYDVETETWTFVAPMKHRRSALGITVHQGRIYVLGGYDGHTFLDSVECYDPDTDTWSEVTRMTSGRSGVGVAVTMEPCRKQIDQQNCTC
Cardiac RTF inh: cardiac RTF calcium desensitization. IANBD-labeled cardiac RTF, Ca2+ fluorescence. 340,000 tested, 0.12% active. AID 493244. inhibition, % at 7.15 µM;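 active means inhibition above the mean inhibition of all tested compounds plus 3 SD, cut at about 17% in these data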;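 further: assay run at fixed EC70 calcium of 1.6 mM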
RTF Ca sens act: increases calcium sensitivity of human cardiac regulated thin filaments. activation, % at 7.2 µM. IANBD-labeled TnC RTF fluorescence at EC20 calcium; 0% EC20 calcium, 100% full calcium. P19429+P45379. 340,000 tested, 0.24% active;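 active means activation above the mean over all tested compounds plus 3 SD, cut at about 30% in these data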;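 further: rise in fluorescence read as greater calcium sensitivity of cardiac thin filaments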
E coli Lon inh: inhibitors of E. coli Lon protease. inhibition, % at 7.94 µM. purified E. coli Lon protease, fluorescence polarization. 360,000 tested, 0.42% active; in the data active means inhibition above about 13%, passing the limit was not always enough;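 further: 0% = enzyme with probe and DMSO and 100% = no enzyme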
The depositor's hits bear a star. A selection: hits, their analogues and other compounds. The true share with any hit is near 0.82%.

Screening Cc1ccccc1Nc1ncccc1C(=O)N1CCOCC1 returned LANA DNA inh -2, Keap1-Nrf2 PPI 1, Cardiac RTF inh -8, RTF Ca sens act 1 and E coli Lon inh 57*.
`Cc1cc(NC(=O)COC(=O)c2nccnc2N)n(-c2ccccc2)n1` gave LANA DNA inh 2, Keap1-Nrf2 PPI -5, Cardiac RTF inh 1, RTF Ca sens act 13 and E coli Lon inh 3.
`CC1=CC2=NC(=O)/C(=C/c3coc4ccc(Cl)cc4c3=O)C(=N)N2O1` gave LANA DNA inh -9, Keap1-Nrf2 PPI -62, Cardiac RTF inh -72, RTF Ca sens act 58* and E coli Lon inh -300.
`COc1ccc2c(c1)c(/C=C/c1cc[n+](C)cc1)cn2C` gave LANA DNA inh -38, Keap1-Nrf2 PPI -104, Cardiac RTF inh -77, RTF Ca sens act 75* and E coli Lon inh -305.
Screening CC(C)CSC1=NSC2=NC(=O)/C(=C\c3coc4ccccc4c3=O)C(=N)N12 returned LANA DNA inh 5, Keap1-Nrf2 PPI -122, Cardiac RTF inh inactive, RTF Ca sens act 662* and E coli Lon inh -256.
COCCn1c(=NC(=O)/C=C/c2ccccc2)sc2cc(NC(C)=O)ccc21 was read as LANA DNA inh -1, Keap1-Nrf2 PPI 0, Cardiac RTF inh -35, RTF Ca sens act 33* and E coli Lon inh -4.
Screening Nc1ccc(S(=O)(=O)c2ccc(N3CCOCC3)c(N)c2)cc1 returned E coli Lon inh 8.
For Cc1ccc(NC(=O)c2cc(S(=O)(=O)N3CCCCC3)ccc2N2CCOCC2)cc1S(=O)(=O)N(C)C the results were LANA DNA inh -1, Keap1-Nrf2 PPI -2, Cardiac RTF inh -110, RTF Ca sens act 83* and E coli Lon inh 6.
For O=C1/C(=C/c2ccc(N3CCCC3)cc2)NC(=S)N1C1CC1 the results were LANA DNA inh -4, Keap1-Nrf2 PPI -32, Cardiac RTF inh -152, RTF Ca sens act 56* and E coli Lon inh inactive.
`CC(=O)N1C[C@H]2CON(C)[C@H]2C[C@H]1c1ccc(-c2cccnc2)cc1` gave E coli Lon inh -8.
For OCC[C@@H]1C[C@@H](O)[C@H](O)[C@]2(OCCc3ccccc32)O1 the results were LANA DNA inh 0, Keap1-Nrf2 PPI -6, Cardiac RTF inh 1, RTF Ca sens act 4 and E coli Lon inh 8.
COc1ccc(-n2c(O)c(/C=N/NS(=O)(=O)c3cccc([N+](=O)[O-])c3)c3ccccc3c2=O)cc1OC was read as LANA DNA inh -59, Keap1-Nrf2 PPI -218, Cardiac RTF inh -43, RTF Ca sens act 33* and E coli Lon inh -110.
For Cc1ccc(NS(=O)(=O)c2ccc3c(c2)oc(=O)n3C)cc1 the results were LANA DNA inh -1, Keap1-Nrf2 PPI -2, Cardiac RTF inh 4, RTF Ca sens act -5 and E coli Lon inh -8.
For COc1ccc(NC(=O)C2Cc3c(-c4cccc(F)c4)ccnc3O2)cn1 (stereo not given) the results were E coli Lon inh 7.
`C[C@@H](NC(=O)c1coc(=O)c(Br)c1)c1ccccc1` gave LANA DNA inh -1, Keap1-Nrf2 PPI 1, Cardiac RTF inh -11, RTF Ca sens act 2 and E coli Lon inh -4.
`COc1ccc(C(=O)c2sc3nc(C)cc(-c4cccs4)c3c2N)cc1OC` gave LANA DNA inh 26, Keap1-Nrf2 PPI 5, Cardiac RTF inh -57, RTF Ca sens act 44* and E coli Lon inh -200.
CCN(CC)c1ccc(/C=C/c2cc(-c3ccccc3)c3ccccc3n2)cc1 was read as LANA DNA inh 5, Keap1-Nrf2 PPI -5, Cardiac RTF inh -430, RTF Ca sens act 320* and E coli Lon inh -333.
O=C(N/N=C/c1sc2ccccc2c1O)c1ccccc1 was read as LANA DNA inh -16, Keap1-Nrf2 PPI -52, Cardiac RTF inh -46, RTF Ca sens act 47* and E coli Lon inh -379.
For Cn1c2c(c(=O)n(C)c1=O)C(C(F)(F)F)(C(F)(F)F)N=C(c1ccccc1Cl)N2 the results were LANA DNA inh 0, Keap1-Nrf2 PPI 0, Cardiac RTF inh -14, RTF Ca sens act 9 and E coli Lon inh 1.
`Cc1ccc(CNC(=O)c2cccc3c2C(=O)c2ccc(N4CCCCC4)cc2S3(=O)=O)cc1` gave LANA DNA inh 15, Keap1-Nrf2 PPI -2, Cardiac RTF inh -84, RTF Ca sens act 65* and E coli Lon inh -88.
Screening Cc1ccc(C)c(-n2cc(CNCCc3cnccn3)c(-c3ccccc3)n2)c1 returned LANA DNA inh 0, Keap1-Nrf2 PPI -3, Cardiac RTF inh -8, RTF Ca sens act 0 and E coli Lon inh 39*.
Cc1nnc(NC(=O)c2c(-c3ccccc3)noc2C)s1 was read as LANA DNA inh -4, Keap1-Nrf2 PPI -2, Cardiac RTF inh -8, RTF Ca sens act 1 and E coli Lon inh 3.
For N#Cc1c(N2CCCC(O)C2)nc(N)c2c(N)nc3c(c12)CC(=O)N3C12CC3CC(CC(C3)C1)C2 (stereo not given) the results were LANA DNA inh -1, Keap1-Nrf2 PPI -3, Cardiac RTF inh -12, RTF Ca sens act 6 and E coli Lon inh 35*.
`CCC(CC)C(=O)N(C)c1c(C)nc2c(OCc3ccc(Cl)cc3)cccn12` gave E coli Lon inh 11.
Screening O=C(COc1ccc(Cl)cc1)NCc1ccccc1 returned LANA DNA inh 1, Keap1-Nrf2 PPI 0, Cardiac RTF inh -10, RTF Ca sens act 152* and E coli Lon inh -1.
Cn1cc(/C=C2\SC(=S)N(NC(=O)c3ccccc3Cl)C2=O)c2ccccc21 was read as LANA DNA inh 0, Keap1-Nrf2 PPI -7, Cardiac RTF inh -148, RTF Ca sens act 74* and E coli Lon inh inactive.
Screening O=C1NC(Cc2ccccc2)c2nc3ccc(F)cc3c(=O)n2-c2ncccc21 (stereo not given) returned E coli Lon inh 3.
COc1ccc(CN2C(=O)C(CC(=O)NC3CC3)CC(C(=O)N(C)C)=C2C)cc1 (stereo not given) was read as E coli Lon inh 2.
For COC(=O)c1ccccc1-c1c2ccc(=N)cc-2oc2cc(N)ccc12 the results were Keap1-Nrf2 PPI active and RTF Ca sens act active.
Screening COC(=O)c1cc2c(=O)c3ccccc3oc2nc1/C=C/N(C)C returned LANA DNA inh -6, Keap1-Nrf2 PPI -9, Cardiac RTF inh -41, RTF Ca sens act 48* and E coli Lon inh -105.
For Clc1ccc(CN2CC[C@H]3C=CCc4cccc(c43)C2)cc1 the results were LANA DNA inh 2, Keap1-Nrf2 PPI -3, Cardiac RTF inh -7, RTF Ca sens act -4 and E coli Lon inh -3.
For CC1(C(=O)NC2CCCCC2)CCC(=O)N1CCOc1ccccc1 (stereo not given) the results were E coli Lon inh -7.
Screening N#C/C(=C\c1ccc(O)c(O)c1)C(=O)c1ccc(O)c(O)c1 returned LANA DNA inh 69*, Keap1-Nrf2 PPI -23, Cardiac RTF inh 2, RTF Ca sens act -11 and E coli Lon inh 10.
